Reference: PubChem BioAssay AID2284381 (EPA ToxCast)
Records with an inconclusive call do not appear. The source made the active and inactive calls. How the source made its calls: active means hit-call score of the fitted dose curve at least 0.9, where 1 is the maximum; inconclusive means response in the unintended direction; inactive means score below 0.9.

Each compound was assayed on Japanese medaka Retinoid X Receptor beta (RXRb), gene 100125505 (assay: ATG_jmRXRb_EcoTox2: Attagene TRANS-FACTORIAL EcoTox-2 HepG2 Assay for Japanese medaka Retinoid X Receptor beta (RXRb)).
Procedure: ATG_EcoTox2 is a cell-based, multiplexed assay created by modifying the existing Attagene TRANS-FACTORIAL system to include a panel of nuclear receptors from some or all the following species: human (Homo sapiens), african clawed frog (Xenopus laevis), rainbow trout (Oncorhynchus mykiss), japanese medaka (Oryzias latipes), and zebrafish (Danio rerio). The ECOTOX2-FACTORIAL format uses HepG2, a human liver cell line, with measurements taken at 24 hours after chemical dosing in a 24-well plate. ATG_jmRXRb_EcoTox2 is one of 29 assay components calculated in the ATG_EcoTox2 assay. It is designed to make measurements of mRNA induction, a form of inducible reporter, as detected with fluorescence intensity signals by Reverse transcription polymerase chain reaction (RT-PCR) and Capillary electrophoresis technology.The assay endpoint ATG_jmRXRb_EcoTox2 was analyzed in the positive analysis fitting direction relative to DMSO as the negative control and baseline of activity. Using a type of inducible reporter, measures of mRNA for gain-of-signal activity can be used to understand the reporter gene at the transcription factor-level as they relate to the gene RXRb. Furthermore, this assay endpoint can be referred to as a primary readout, because this assay has produced multiple assay endpoints where this one serves a reporter gene function. To generalize the intended target to other relatable targets, this assay endpoint is annotated to the nuclear receptor intended target family, where the subfamily is non-steroidal.
Human liver HepG2 cells are transiently transfected with multiple reporter transcription units (MRTUs) in 6-well plates using FuGene 6 reagent (Roche; 3 ml FuGene/1 mg DNA). The MRTU constructs are regulated by a cis-regulating element (promoter). Each RTU expresses a GAL4-UAS that regulates the transcription of a nearby target reporter gene sequence. A major difference between the CIS and TRANS system is that in CIS activities of endogenous TFs are measured, whereas the TRANS assay evaluates changes in activities of exogenous, chimeric NR-Gal4 proteins. […] At the end of 24 hour incubation, total RNA was isolated using TriZol reagent (Invitrogen). The isolated RNA is then reverse-transcribed using oligo(dT) primer and Mo-MLV reverse transcriptase (Invitrogen) with DNAse I (Ambion) treatment for 30 min. The one-tenth of the produced cDNA was amplified by PCR using Taq DNA polymerase (Invitrogen) and two reporter sequence-specific primers. The PCR products were fluorescently labeled by primer extension with 6-arboxyfluorescein (6-FAM) 5'-labeled reporter sequence-specific primer (2 min at 95 C, 20 s at 68 C and 10 min at 72 C) and these products were digested with 5U of HpaI (New England Biolabs) for 2h at 37 C. The fragments were purified using Qiaquick PCR columns (Qiagen), analyzed on an ABI 3130xL genetic analyzer (Applied Biosystems) with peak positions identified by using a set of X-rhodamine (ROX)-labeled MapMarker1000 molecular weight standards (BioVentures). The raw capillary electrophoresis data was processed using Attagraph software (Attagene).

Row | SMILES | outcome | AC50
1 | CC(C)(Oc1ccc(CCNC(=O)c2ccc(Cl)cc2)cc1)C(=O)O | inactive | –
2 | C[C@@H]1C[C@H]2[C@@H]3CCC4=CC(=O)C=C[C@]4(C)[C@@]3(F)[C@@H](O)C[C@]2(C)[C@@]1(O)C(=O)COP(=O)(O)O | inactive | –
3 | Cc1nc(-c2ccc(C(F)(F)F)cc2)sc1C(=O)NCc1ccc(OC(C)(C)C(=O)O)cc1 | inactive | –
4 | C=C(c1ccc(C(=O)O)cc1)c1cc2c(cc1C)C(C)(C)CCC2(C)C | – | 0.00302 µM (active)
5 | CC(C)(Oc1ccc(Cl)cc1)C(=O)O | inactive | –
6 | CC(c1cc2ccccc2s1)N(O)C(N)=O (stereo not given) | inactive | –
7 | CC(C)(Oc1ccc(C2CC2(Cl)Cl)cc1)C(=O)O (stereo not given) | inactive | –
8 | Cc1ccc(C)c(OCCCC(C)(C)C(=O)O)c1 | – | 50 µM (active)
9 | Cc1cccc(Nc2cc(Cl)nc(SCC(=O)O)n2)c1C | – | 27.4 µM (active)
10 | CN(CCOc1ccc(CC2SC(=O)NC2=O)cc1)c1ccccn1 (stereo not given) | – | 12.9 µM (active)
